Data taken from PubChem BioAssay (NCI).
This is part of a sample that, as a whole, favours compounds with a hit. Of some 79,000 tested, about 15% had one in any assay. Rule as the data show it: active = growth inhibition above about 70%; inactive = the rest.

Columns and labels:
[1] = NCI Yeast Anticancer Drug Screen. Data for the rad50 strain (AID 155);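 also: 0% = growth of vehicle-only cultures of the same strain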; settings: S. cerevisiae rad50 strain growth inhibition; at 50.0 µM; active compounds read high
Outline: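 A DNA repair-deficient yeast mutant serves as the test organism; compound-induced growth inhibition is calculated against vehicle-treated cells.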

[2] = NCI Yeast Anticancer Drug Screen. Data for the mec2-1 strain (AID 157); settings: S. cerevisiae mec2-1 strain, at 50.0 µM, active compounds read high
Outline: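 Each compound was tested on mec2-1 yeast, a strain altered in DNA damage repair or cell cycle control. Growth inhibition is reported relative to vehicle.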

[3] = NCI Yeast Anticancer Drug Screen. Data for the sgs1 mgt1 strain (AID 161);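 also: 0% = growth of cultures given vehicle only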; settings: S. cerevisiae sgs1 mgt1 strain, at 50.0 µM, active compounds read high
Outline: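 Genetically altered yeast, compound exposure, growth inhibition relative to vehicle.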

[4] = NCI Yeast Anticancer Drug Screen. Data for the cln2 rad14 strain (AID 165);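 also: 0% = growth equal to vehicle treated cultures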; settings: S. cerevisiae cln2 rad14 strain, at 50.0 µM, active compounds read high
Outline: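 Test compounds were added to cln2 rad14 yeast cultures; inhibition of growth was then determined by comparison with vehicle treatment.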

[5] = NCI Yeast Anticancer Drug Screen. Data for the bub3 strain (AID 167); settings: S. cerevisiae bub3 mutant strain, at 50.0 µM, active compounds read high
Outline: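 Inhibition values come from growth of compound-treated mutant yeast normalised to vehicle-treated controls.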

[6] = NCI Yeast Anticancer Drug Screen. Data for the mlh1 rad18 strain (AID 175); settings: S. cerevisiae mlh1 rad18 strain growth inhibition; at 50.0 µM; active compounds read high
Outline: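 Inhibition values reflect reduced growth of mutant yeast versus vehicle-treated controls following compound exposure; the mutations affect DNA damage repair.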

Measured: growth inhibition

CC(C)CCC[C@@H](C)[C@H]1CC[C@@]2(C)[C@@H]3CC[C@@H]4C(=O)CC[C@]4(C)[C@H]3CC[C@]12C
inactive: [1] 31.3% | [2] 1.5% | [3] 41.5% | [4] 26.8% | [5] 1.6% | [6] 42.1%

COC(=O)CC1(CC(=O)O)SCCS1
inactive: [1] -13.6% | [2] 4.3% | [3] 11.5% | [4] 2.9% | [5] 13.5% | [6] -8.25%

CCCC(C)C(=O)OCCCc1ccccc1 (stereo unspecified)
inactive: [1] 7.55% | [2] -5.2% | [3] 2.9% | [4] -20.1% | [5] 18.8% | [6] 3.8%

CCOc1c(N=Nc2ccccc2C)c(-c2ccccc2)nn1C(N)=S
inactive: [1] 8.25% | [2] 6.85% | [3] 5.4% | [4] 25.4% | [5] -3.5% | [6] 8.25%

CCCCCCCSc1nc2ccc(N=Cc3ccccc3O)cc2s1
inactive: [1] -9.8% | [2] -5.9% | [3] -16.9% | [4] -3.25% | [5] -0.9% | [6] -24.4%

Cc1cc(NCCN(C)C)nc(Nc2ccc(Cl)cc2)n1
inactive: [1] 50.8% | [2] 19.4% | [3] 31.6% | [4] -13.9% | [5] 10.9% | [6] 54.8%

N#C/C(N)=C(\C#N)NC=NCc1ccccc1
inactive: [1] -10.8% | [2] -18.6% | [3] 20.2% | [4] 2.3% | [5] 26.3% | [6] -21.1%

Cc1[nH]c(/N=C/c2ccc(N(C)C)cc2)c(C#N)c1C
inactive: [1] -10.1% | [2] -0.6% | [3] -18.4% | [4] -8% | [5] -5.75% | [6] -7.75%

CCOCCOC(=O)c1ccc(C(N)=NC)cc1
inactive: [1] 12.6% | [2] -1.2% | [3] 5.2% | [4] -8.15% | [5] 6.05% | [6] 5.8%

Cc1ccsc1/C=N/Nc1nncc2ccccc12
inactive: [1] 20.3% | [2] 5.35% | [3] 20.6% | [4] 9.05% | [5] 30.4% | [6] 9.7%

O=c1[nH]c2cc([N+](=O)[O-])ccc2nc1/C(=N/Nc1ccccc1)C(O)c1ccc(C(O)/C(=N\Nc2ccccc2)c2cnc3cc([N+](=O)[O-])ccc3n2)cc1 (stereo unspecified)
inactive: [1] -4.05% | [2] -23.9% | [3] -11.4% | [4] 5.25% | [5] -6.45% | [6] -4.3%

Nc1nc(Cc2ccccc2)c(-c2ccccc2)c(-c2nc(N)nc(Cc3ccccc3)c2-c2ccccc2)n1
inactive: [1] -9.6% | [2] 14.4% | [3] -26.4% | [4] -5.15% | [5] -5.2% | [6] 7.85%

N#CC(CC(=O)c1ccccc1)c1ccc(Cl)cc1 (stereo unspecified)
inactive: [1] 1% | [2] 4.45% | [3] -6.7% | [4] -79.2% | [5] 41.4% | [6] -13.7%

Cc1cccc(-n2cnc3c(N(CCO)CCO)ncnc32)c1
inactive: [1] 6.55% | [2] 2.6% | [3] -10.1% | [4] -4.5% | [5] 2.25% | [6] -4.3%

CN(C)C=S
inactive: [1] -4.6% | [2] 1.9% | [3] -9.85% | [4] -12.6% | [5] -13.1% | [6] -4%

C/C(CC(=O)Nc1cccc(Cl)c1C)=N\NC(=O)c1ccncc1
inactive: [1] 6.05% | [2] -2.3% | [3] -6.2% | [4] -2% | [5] -0.5% | [6] 0.95%

O=C1OC(=O)C2=C1CCCC2
inactive: [1] 8.05% | [2] -18.9% | [3] 18.8% | [4] -1.15% | [5] -18% | [6] 6.7%

COc1cc([N+](=O)[O-])c(C)cc1Br
inactive: [1] 3.55% | [2] 3.75% | [3] 4.45% | [4] -18.3% | [5] -10.5% | [6] 9.45%

NC(CSS(=O)(=O)O)C(=O)O (stereo unspecified)
inactive: [1] 3.05% | [2] -2.4% | [3] -1.55% | [4] -31.9% | [5] -12.8% | [6] 2.6%

OCC1CCCCCCC1
inactive: [1] -4.25% | [2] -19.7% | [3] -3.15% | [4] 18.4% | [5] -3.65% | [6] -10.4%

Clc1cccc2[nH]c(-c3ccncc3)nc12
inactive: [1] -18.1% | [2] -15.1% | [3] -15.4% | [4] -10.8% | [5] 2.95% | [6] -5.75%
